Experimental findings from PubChem BioAssay (NCI) are described below.

The panel holds about 83,000 compounds, 20% with a hit somewhere; the sample as a whole holds those more often.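 96-well plates, one dose, 48 hours. Percent growth reported; active if below 10.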 Unmarked numbers belong to inactive results. The source made the active and inactive calls.

Test systems include HT29 colon; SNB-75 CNS; SNB-19 CNS; PC-3 prostate; SK-MEL-5 melanoma; UACC-62 melanoma; SK-MEL-28 melanoma; LOX IMVI melanoma; SK-MEL-2 melanoma; U251 CNS.
Common to all, as to test: NCI-60 one-dose screen, 48 h (100 = growth as untreated, 0 = no growth, -100 = all killed)
What all share (conditions): 10 µM unless noted

As for `COc1ccc(-c2csc(NC(=O)c3cc(OC)c(OC)c(OC)c3)n2)cc1`, the growth in the experiment on HT29 colon was 110%; in the experiment on SNB-75 CNS, 102%; in the experiment with SNB-19 CNS, 94%; in the experiment on PC-3 prostate, 90.9%; with SK-MEL-5 melanoma it was 98.5%; in the experiment on UACC-62 melanoma, 89%. Moreover, in the experiment with SK-MEL-28 melanoma, the growth is 101%.

For `O=C(O)c1ccc(NC(=O)c2cccc(Nc3ccnc(C(F)(F)F)c3)c2)cc1`, the growth in the experiment on HT29 colon was 106%; with SNB-75 CNS it was 105%; in the experiment with SNB-19 CNS it was 106%; with PC-3 prostate, 105%; with SK-MEL-5 melanoma it was 101%; in the experiment with UACC-62 melanoma, 108%. The growth in the experiment on SK-MEL-28 melanoma is 110%.

As to `Nc1ccccc1-c1ccc([N+](=O)[O-])cc1`, the growth in the experiment with HT29 colon was 78.1%; in the experiment with SNB-75 CNS, 71.9%; with SNB-19 CNS it was 67.3%; in the experiment on PC-3 prostate it was 38.9%; in the experiment on SK-MEL-5 melanoma it was 34.8%; in the experiment on UACC-62 melanoma, 24.9%. In addition, the growth in the experiment with LOX IMVI melanoma is 54.7%; in the experiment with SK-MEL-28 melanoma, 88.4%; in the experiment on SK-MEL-2 melanoma, 24.3%.

With `O=C(Cc1ccccn1)C(F)(F)C(F)(F)C(F)(F)F`, the growth with HT29 colon was 111%; in the experiment on SNB-75 CNS it was 93.6%; in the experiment on SNB-19 CNS, 99.8%; in the experiment on PC-3 prostate it was 91.3%; with SK-MEL-5 melanoma it was 110%; with UACC-62 melanoma, 102%. The growth with LOX IMVI melanoma was 95.5%; in the experiment with SK-MEL-28 melanoma, 105%; in the experiment on SK-MEL-2 melanoma, 109%.

In the case of `COc1cc(/C=C/C(=O)c2c(-c3ccc(F)cc3)nc3sc(C)nn23)cc(OC)c1OC`, the growth in the experiment on HT29 colon is 6.07% (active); with SNB-75 CNS, 10.2%; in the experiment on SNB-19 CNS, 84.9%; with PC-3 prostate, 59.9%; in the experiment with SK-MEL-5 melanoma, 27.1%; in the experiment with LOX IMVI melanoma, -19.7% (active). In addition, in the experiment on SK-MEL-28 melanoma, the growth is 65.7%.

Regarding `O=C(O)c1ccc(NC(=O)c2ccc(Nc3ccnc(C(F)(F)F)c3)cc2)cc1`, the growth with HT29 colon was 109%; with SNB-75 CNS it was 98.7%; in the experiment on SNB-19 CNS it was 99.7%; in the experiment on PC-3 prostate, 99.4%; with SK-MEL-5 melanoma, 101%; in the experiment on UACC-62 melanoma it was 107%. Moreover, in the experiment with SK-MEL-28 melanoma, the growth was 106%.

`CCCCCCC/C(=N\N=C(N)N)c1ccc(O)cc1`: the growth in the experiment with HT29 colon is 3.57% (active); in the experiment on SNB-75 CNS it was 81.6%; in the experiment with SNB-19 CNS, 37.1%; in the experiment with PC-3 prostate, 24.6%; in the experiment on UACC-62 melanoma, 51.4%; in the experiment with LOX IMVI melanoma, 31.4%. Moreover, the growth in the experiment with SK-MEL-28 melanoma is 60.4%.

Take `NC(=Nc1ccccc1)SCCCCSC(N)=Nc1ccccc1`: the growth in the experiment with HT29 colon is 94.8%; in the experiment on SNB-75 CNS, 68%; in the experiment on SNB-19 CNS it was 99.3%; in the experiment with U251 CNS it was 72.4%; in the experiment with SK-MEL-5 melanoma it was 93.7%; in the experiment on SK-MEL-28 melanoma it was 96.7%. Moreover, the growth in the experiment with SK-MEL-2 melanoma was 98.5%.

As to `CCC1(c2ccccc2)Oc2ccccc2-n2c(C#N)c3ccccc3c2C1=O` (configuration not stated), the growth is 96.8% in the experiment with HT29 colon; 95.9% with SNB-75 CNS; 106% in the experiment on SNB-19 CNS; 93.8% in the experiment on PC-3 prostate; 100% in the experiment with SK-MEL-5 melanoma; 103% with LOX IMVI melanoma. Further, the growth with SK-MEL-28 melanoma was 114%; in the experiment with SK-MEL-2 melanoma, 103%.

Take `Cc1cc(CC(=O)O)n(C)c1C(=O)c1ccc(Cl)cc1`: the growth with HT29 colon is 109%; in the experiment with SNB-75 CNS, 121%; in the experiment with SNB-19 CNS, 108%; in the experiment on PC-3 prostate, 99.5%; in the experiment with SK-MEL-5 melanoma, 98.7%; in the experiment on LOX IMVI melanoma, 97.9%. Also, the growth with SK-MEL-28 melanoma was 122%; in the experiment on SK-MEL-2 melanoma, 115%.

Regarding `Cn1cc(-c2csc(-c3cn(C)c4ncccc34)n2)c2cccnc21`, the growth was 98.7% with HT29 colon; 75.7% in the experiment on SNB-75 CNS; 94% in the experiment on SNB-19 CNS; 86.9% with PC-3 prostate; 84.9% in the experiment on SK-MEL-5 melanoma; 79.4% in the experiment on UACC-62 melanoma. In addition, the figures for the growth with LOX IMVI melanoma, with SK-MEL-28 melanoma and with SK-MEL-2 melanoma were 95%, 101% and 107%, respectively.

Turning to `O=C(/C=C/c1ccc(O)c(O)c1)N1CCN(c2ccc(Cl)cc2)CC1`, the growth in the experiment on HT29 colon is 80.1%; in the experiment with SNB-75 CNS it was 72.1%; in the experiment with SNB-19 CNS, 73.9%; in the experiment on PC-3 prostate, 61.7%; in the experiment on SK-MEL-5 melanoma it was 54.5%; in the experiment with UACC-62 melanoma it was 81.3%. Besides, the growth in the experiment on SK-MEL-28 melanoma was 81%.

In the case of `O=C(/C=C/c1ccccc1)CC(c1ccccc1)N1CCOCC1` (configuration not stated), the growth in the experiment with HT29 colon is -39.3% (active); in the experiment on SNB-75 CNS, 105%; in the experiment with SNB-19 CNS, 71.8%; in the experiment on PC-3 prostate, 89%; with SK-MEL-5 melanoma, 98.9%; with UACC-62 melanoma, 85.4%. In addition, the growth with LOX IMVI melanoma was -92% (active); in the experiment with SK-MEL-28 melanoma it was 107%; with SK-MEL-2 melanoma, -24.5% (active).

As to `COc1ccc(/C=N/NC(=O)c2ccc(S(C)(=O)=O)cc2)cc1OC`, the growth with HT29 colon was 97.9%; in the experiment on SNB-75 CNS it was 85.9%; with SNB-19 CNS, 97.3%; with PC-3 prostate, 88.5%; in the experiment on SK-MEL-5 melanoma it was 97.9%; in the experiment with UACC-62 melanoma, 92.7%. In addition, the growth was 102% with LOX IMVI melanoma, 109% in the experiment with SK-MEL-28 melanoma and 91% in the experiment with SK-MEL-2 melanoma.

As to `C[C@]12CC[C@@H]3c4ccc(O)c([N+](=O)[O-])c4CC[C@H]3[C@@H]1CC[C@@H]2NS(=O)(=O)c1ccc(C(F)(F)F)cc1`, the growth with HT29 colon was 48%; in the experiment on SNB-75 CNS, 40.5%; with SNB-19 CNS, 48.7%; in the experiment with PC-3 prostate, 24.2%; with SK-MEL-5 melanoma, 20.4%; in the experiment on UACC-62 melanoma it was 36.1%. The growth with SK-MEL-28 melanoma was 43.5%.
